How the values were obtained:
Conditions in all cases: Compound Concentration (nM):1000
HIPK2 = test system: HIPK2
HIPK3 = test system: HIPK3
HIPK4 = test system: HIPK4
HPK1 = test system: T1, HPK1
T1 construct: gene MAP4K1

HUNK = test system: HUNK
ICK = test system: ICK
IGF1R = test system: IGF1R
IKK-alpha = test system: T2, IKK-alpha
T2 construct: gene CHUK

IKK-beta = test system: T3, IKK-beta
T3 construct: gene IKBKB

IKK-epsilon = test system: T4, IKK-epsilon
T4 construct: gene IKBKE
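Note: KINOMEscan scanMAX binding as percent activity remaining versus control; lower means stronger binding.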

Row | SMILES | Percent Control (HIPK2) | Percent Control (HIPK3) | Percent Control (HIPK4) | Percent Control (HPK1) | Percent Control (HUNK) | Percent Control (ICK) | Percent Control (IGF1R) | Percent Control (IKK-alpha) | Percent Control (IKK-beta) | Percent Control (IKK-epsilon)
1 | COc1cccc(-c2c[nH]c3c(N/N=C/c4ccncc4)ncnc23)c1 [GW814408X] | 53% | 27% | 59% | 70% | 73% | 33% | 100% | 87% | 100% | 100%
2 | COC(=O)Nc1nc2ccc(Oc3ccc(NC(=O)Nc4cc(C(F)(F)F)ccc4F)cc3)cc2s1.Cl [GW693917A] | 88% | 94% | 10% | 51% | 100% | 78% | 100% | 86% | 100% | 71%
3 | COc1ccc2c(-c3ccnc(Nc4cccc(OC(F)(F)F)c4)n3)cnn2n1 [GW810372X] | 0% | 2.3% | 29% | 83% | 88% | 24% | 100% | 83% | 100% | 62%
4 | NS(=O)(=O)c1ccc(N/N=C2\C(=O)Nc3ccc(Cl)cc32)cc1 [GW280670X] | 100% | 90% | 100% | 88% | 100% | 94% | 100% | 100% | 100% | 72%
5 | COc1cc(C)c(N(C)C(=O)CN(C)C)cc1Nc1nc(Nc2cccc(F)c2C(N)=O)c2cc[nH]c2n1 [GSK2219385] | 100% | 100% | 100% | 100% | 100% | 89% | 7.7% | 100% | 100% | 61%
6 | CCS(=O)(=O)c1ccc(OC)c(Nc2ncc(-c3cccc(OC)c3)o2)c1 [GW580509X] | 56% | 45% | 18% | 88% | 100% | 100% | 100% | 100% | 100% | 100%
7 | COc1ccccc1-c1cc(/C=C2\C(=O)Nc3ncc(Br)cc32)cc(Br)c1O [GW442130X] | 100% | 100% | 92% | 99% | 69% | 81% | 100% | 100% | 100% | 100%
8 | CCn1c(-c2nonc2N)nc2c(C#CC(C)(C)O)nc(OCCNC)cc21.Cl [GSK949675] | 75% | 47% | 100% | 100% | 89% | 100% | 100% | 91% | 98% | 73%
9 | COc1cccc(-n2ncc3c(N/N=C/c4ccncc4)ncnc32)c1 [GW784752X] | 33% | 23% | 54% | 100% | 95% | 64% | 100% | 98% | 94% | 100%
10 | Cl.O=S1CCN(Cc2ccc(-c3ccc4ncnc(Nc5ccc(OCc6ccccc6)c(F)c5)c4c3)o2)CC1 [GW576924A] | 100% | 97% | 100% | 95% | 100% | 100% | 100% | 100% | 94% | 100%
11 | CCS(=O)(=O)c1ccc(OC)c(Nc2ncc(-c3cccc(F)c3)o2)c1 [GW621970X] | 87% | 79% | 74% | 100% | 100% | 100% | 100% | 100% | 100% | 98%
12 | COc1ccc2[nH]c3c4[nH]c5ccc(OC)cc5c4c4c(c3c2c1)C(=O)NC4=O [GW296115X] | 64% | 44% | 70% | 90% | 91% | 89% | 97% | 89% | 87% | 48%
13 | COc1ccc(COc2ccc(Cc3cnc(N)nc3N)cc2OC)cc1 [GW632580X] | 94% | 100% | 100% | 100% | 72% | 99% | 91% | 94% | 100% | 86%
14 | COc1cc2ncn(-c3cc(O[C@H](C)c4ccccc4Cl)c(C(N)=O)s3)c2cc1OC [GSK237701A] | 84% | 93% | 99% | 26% | 100% | 91% | 97% | 83% | 92% | 81%
15 | COc1cc2ncnc(Nc3ccc4c(cnn4Cc4ccccc4)c3)c2cc1OC.Cl [GW282449A] | 100% | 100% | 100% | 100% | 92% | 100% | 100% | 100% | 100% | 100%
16 | CC1=C(C(=O)Nc2ccc3[nH]ncc3c2)C(c2ccc(Cl)c(Cl)c2)CC(=O)N1 (centres unmarked) [GSK299115A] | 92% | 83% | 100% | 100% | 80% | 83% | 93% | 81% | 76% | 100%
17 | NS(=O)(=O)c1ccc(N/N=C2\C(=O)Nc3ccc(C(=O)NCc4ccncc4)cc32)cc1 [GW300657X] | 9.9% | 12% | 81% | 70% | 86% | 15% | 95% | 86% | 83% | 42%
18 | CCc1ccc(Oc2nccc(-c3c(-c4ccc(F)cc4)ncn3C3CCNCC3)n2)cc1 [SB-242719] | 92% | 100% | 100% | 54% | 86% | 100% | 97% | 99% | 100% | 56%
19 | NS(=O)(=O)c1ccc(Nc2ncc(-c3ccccc3)o2)cc1 [GW572399X] | 72% | 75% | 100% | 100% | 92% | 89% | 100% | 90% | 100% | 78%
20 | NS(=O)(=O)c1ccc(N/N=C2\C(=O)Nc3ccc(C(=O)NCCc4c[nH]cn4)cc32)cc1 [GW300660X] | 7.5% | 12% | 100% | 74% | 100% | 22% | 100% | 85% | 100% | 100%
